From PubChem BioAssay
Hits are enriched below; roughly 1.1% of the tested compounds scored in any of these assays.
p97 inhibitor: inhibitors of human p97 ATPase, primary screen, biochemical; recombinant p97 ATPase, Kinase-Glo ATP luminescence, 3 h; 0.42% of 220,000 active; inhibition, % at 8 µM; AID 1481, 2009; Transitional endoplasmic reticulum ATPase (Homo sapiens), P55072; in the data active means inhibition above about 15%
S1P4 ag: S1P4 receptor agonists, primary screen, cell-based; S1P4-expressing cell line, agonist reporter assay; activation, % at 4.98 µM; 0.35% of 220,000 active; in the data active means activation above about 11%
Target sequence (O95977 whole entry, looked up): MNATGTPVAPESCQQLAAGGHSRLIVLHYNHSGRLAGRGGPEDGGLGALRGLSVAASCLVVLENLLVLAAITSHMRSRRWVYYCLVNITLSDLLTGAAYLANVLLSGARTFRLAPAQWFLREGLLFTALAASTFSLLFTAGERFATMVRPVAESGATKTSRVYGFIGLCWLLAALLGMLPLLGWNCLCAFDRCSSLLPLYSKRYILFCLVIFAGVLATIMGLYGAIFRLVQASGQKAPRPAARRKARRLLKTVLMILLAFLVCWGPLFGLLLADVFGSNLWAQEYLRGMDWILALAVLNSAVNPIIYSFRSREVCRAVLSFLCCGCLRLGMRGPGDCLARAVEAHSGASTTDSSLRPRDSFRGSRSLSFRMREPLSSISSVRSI
S1P3 antag: S1P3 receptor antagonists, primary screen, cell-based; CHO S1P3 NFAT-BLA reporter, FRET fluorescence, antagonist mode; inhibition, % at 4.98 µM; 0.27% of 170,000 active; AID 485, 2006;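 active means inhibition above the plate cutoff, the mean inhibition of test wells on that plate plus 3 SD, cut at about 28% in these data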;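 further: cells challenged with S1P at its EC80 of 0.8 µM; blue over green emission ratio from cleaved BLA substrate after 4 h stimulation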
DTT redox prof: compounds producing H2O2 with reducing agent – biochemical, NIH compound library profiling, artefact control for MLSCN library redox annotation, primary screen; DTT-dependent redox cycling H2O2, phenol red/HRP absorbance; 100% = 100 µM peroxide control, 0% = buffer; activation, % at 10 µM; 0.03% of 200,000 active; AID 878, 2007;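 active means activation of at least 50% relative to the plate's high and low controls in the primary single-dose screen; inactive means activation below 50%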;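 further: compound incubated with DTT at 0.8 mM final as the reducing agent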
S1P4 antag: S1P4 receptor antagonists, primary screen, cell-based; Sphingosine 1-phosphate receptor 4 (Homo sapiens), O95977; S1P4-expressing cells, antagonist mode, reporter read-out; inhibition, % at 4.98 µM; 0.26% of 220,000 active; AID 1510, 2009; in the data active means inhibition above about 29%
SUMO HTRF inh: inhibitors of in vitro SUMOylation cascade, primary screen, biochemical, HTRF, uHTS | HTRF SUMOylation assay, SAE1/SAE2 + UBC9 | inhibition, % at 35 µM | 0.36% of 290,000 active; in the data active means inhibition above about 50%, passing the limit was not always enough; inconclusive means no clear call, values can overlap the other calls
Target sequence (P63279 whole entry, looked up): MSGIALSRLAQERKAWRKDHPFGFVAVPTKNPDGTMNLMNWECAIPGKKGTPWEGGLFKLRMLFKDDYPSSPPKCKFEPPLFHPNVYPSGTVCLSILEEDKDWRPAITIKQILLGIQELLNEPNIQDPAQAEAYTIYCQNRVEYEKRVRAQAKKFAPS
Each line names hits and unclear results; the compound was inactive in the other large screens.

COCC(=O)N1CCC(n2nccc2NC(=O)c2ccccc2OC)CC1	none (no result: p97 inhibitor, S1P4 ag, S1P3 antag, DTT redox prof, S1P4 antag)
O=C(NCc1ccco1)Nc1ccc2snnc2c1	SUMO HTRF inh 69 (no result: S1P3 antag)
O=C(Nc1nncs1)c1ccc(S(=O)(=O)c2ccccc2)cc1	none (no result: S1P3 antag)
Cc1cc(NC(=O)Cc2ccccc2)ccc1NC(=O)c1cccs1	none
CSc1ccc(NC(=O)C(C)N2CCN(C)CC2)cc1 (configuration not stated)	none (no result: p97 inhibitor, S1P4 ag, S1P3 antag, DTT redox prof, S1P4 antag)
CCNC(=O)CN(c1ccc(Oc2ccccc2)cc1)S(=O)(=O)c1ccccc1	none (no result: p97 inhibitor, S1P4 ag, S1P3 antag, DTT redox prof, S1P4 antag)
O=C(CSc1nnc(-c2cccnc2)n1Cc1ccco1)N1c2ccccc2Sc2ccccc21	S1P3 antag 91
CCc1cccc(NC(=O)Cn2cc(C=O)c3ccccc32)c1	none
O=C(CSc1ccc(-c2ccco2)nn1)c1cccc([N+](=O)[O-])c1	SUMO HTRF inh 73
Cc1ccc(CNC(=O)C2CCC(=O)N(Cc3ccccc3F)C2)s1 (configuration not stated)	none (no result: p97 inhibitor, S1P4 ag, S1P3 antag, DTT redox prof, S1P4 antag)
O=c1[nH]c(=S)[nH]c2c1C(c1ccc(Br)cc1)c1c([nH]c(=S)[nH]c1=O)O2	SUMO HTRF inh 80 (no result: p97 inhibitor, S1P4 ag, S1P3 antag, DTT redox prof, S1P4 antag)
CCN(CC(=O)NC1CCS(=O)(=O)C1)c1nc(-c2ccccc2)nc2ccccc12 (configuration not stated)	S1P3 antag 94
O=C1CCCC2=C1C(c1ccc(Br)cc1)c1c([nH]c(=S)[nH]c1=O)N2 (configuration not stated)	none
FC(F)(F)c1cccc(-c2nnc3ccc(C(F)(F)F)cn23)c1	S1P3 antag 93
COc1cc(C(N)=O)cc(Cl)c1OCc1ccccc1	none
O=C(O)/C=C/c1cn(-c2ccccc2)nc1-c1cc2ccccc2o1	SUMO HTRF inh 51 (no result: DTT redox prof)
O=C(O)COc1ccccc1C(Nc1cccnc1)c1cc(Cl)c2cccnc2c1O (configuration not stated)	SUMO HTRF inh 77
COC(CNC(=O)C1CC(=O)N(CCc2ccccc2)C1)OC (configuration not stated)	none (no result: S1P3 antag)
CC(C)c1nnc(NC(=O)CCS(=O)(=O)Cc2ccccc2)s1	none (no result: p97 inhibitor, S1P4 ag, S1P3 antag, DTT redox prof, S1P4 antag)
CC1CCN(Cc2c(C(=O)N/N=C/c3cc(Br)ccc3O)nnn2-c2nonc2N)CC1	SUMO HTRF inh 76 (no result: p97 inhibitor, S1P4 ag, S1P3 antag, DTT redox prof, S1P4 antag)
CN(C)/C=N/c1nc2nccc(-c3cccc(Cl)c3)n2n1	SUMO HTRF inh 50
CCC1(C)OC(=O)NN(c2ccc(C)cc2)C1(C)O (configuration not stated)	none
Cn1c(-c2c(N)n(C3CCCC3)c3nc4ccccc4nc23)nc2ccccc21	S1P3 antag 75
O=C(O)/C=C\c1cn(-c2ccccc2)nc1-c1cc2ccccc2o1	SUMO HTRF inh 59
CC(=O)Nc1ccc(N=Cc2nc(-c3ccc(C)cc3)oc2O)cc1	none
Cc1ccc(NC(=O)c2cc(-c3ccccc3)nn2-c2ccccc2)cc1	none
Fc1ccc(-c2ccnc3nc(N4CCOCC4)nn23)cc1	SUMO HTRF inh 52 (no result: S1P3 antag)
N#Cc1cnn(-c2ccccc2)c1NC(=O)CN1CCN(c2ccccc2)CC1	none (no result: DTT redox prof)
COC(=O)c1sc(N)c(C(=O)OC)c1COC(=O)C12CC3CC(CC(O)(C3)C1)C2	none (no result: p97 inhibitor, S1P4 ag, S1P3 antag, DTT redox prof, S1P4 antag)
CN(C)c1ccnc(N(Cc2ccccc2)Cc2ccccc2)c1C#N	none (no result: S1P3 antag)
Nc1ccc(S(=O)(=O)c2ccccc2)nc1	none (no result: p97 inhibitor, S1P4 ag, S1P3 antag, DTT redox prof, S1P4 antag)
CN(C)c1ccc(-n2cccc2/C=C/[N+](=O)[O-])cc1	none
O=C(CSc1nc2ccccc2n1CCc1ccccc1)c1ccc(O)c(O)c1	SUMO HTRF inh 65
CC1CN(S(=O)(=O)c2ccc(C(=O)Nc3nnc(-c4ccc5c(c4)CCCC5)o3)cc2)CC(C)O1 (configuration not stated)	S1P3 antag 84
CCOc1ccc(N2C(=O)c3ccc(C(=O)OCC(=O)N(CC)C4CCS(=O)(=O)C4)cc3C2=O)cc1 (configuration not stated)	SUMO HTRF inh 54
CN(C)/C=N/c1nc2nccc(-c3ccc(F)cc3)n2n1	SUMO HTRF inh 52
O=C(O)c1ccccc1NC1CCCCC1NS(=O)(=O)c1ccccc1 (configuration not stated)	none (no result: p97 inhibitor, S1P4 ag, S1P3 antag, DTT redox prof, S1P4 antag)
O=C(O)c1cc(-c2cccc3ccccc23)nc2ccccc12	none (no result: p97 inhibitor, S1P4 ag, S1P3 antag, DTT redox prof, S1P4 antag)
Cn1nc(C(=O)NCc2ccc(F)cc2)c2ccccc2c1=O	S1P3 antag 91 (no result: SUMO HTRF inh)
Clc1ccc2c(c1)C(N1CCNCC1)Cc1ccccc1S2 (configuration not stated)	none (no result: S1P3 antag)
COCCCn1c(C(=O)N2CCOCC2)cc2c(=O)n3ccccc3nc21	SUMO HTRF inh 52 (no result: p97 inhibitor, S1P4 ag, S1P3 antag, DTT redox prof, S1P4 antag)
N#C/C(=C\c1ccc(C(=O)O)cc1)c1nc2sc3c(c2c(=O)[nH]1)CCCC3	SUMO HTRF inh 60 (no result: DTT redox prof)
CN1CCc2c(sc(NC(=O)c3ccc(S(=O)(=O)N4CCc5ccccc54)cc3)c2C(N)=O)C1	p97 inhibitor 15 (no result: DTT redox prof)
COc1cccc(CNCCO)c1OCc1ccccc1Cl	none
Cc1c(NC(=O)c2cccs2)c(=O)n(-c2ccccc2)n1C	none
CCOC(=O)c1nc2sc3c(c2c(=O)[nH]1)CCCC3	none
CC(C)=CCc1c(O)cc2oc3c(CC=C(C)C)c(O)c(O)c(CC=C(C)C)c3c(=O)c2c1O	SUMO HTRF inh 50 (no result: p97 inhibitor, S1P4 ag, S1P3 antag, DTT redox prof, S1P4 antag)
CCN(CC)C(=O)Cn1cnc2sc(C(=O)Nc3cc(OC)c(OC)c(OC)c3)c(C)c2c1=O	none (no result: S1P3 antag)
COC(=O)c1c(N)n(-c2ccc(N3CCOCC3)cc2)c2nc3ccccc3nc12	SUMO HTRF inh 52 (no result: p97 inhibitor, S1P4 ag, DTT redox prof, S1P4 antag)
COc1cc2c(cc1NC(=S)NC(=O)/C=C/c1ccco1)oc1ccccc12	SUMO HTRF inh 52
O=C1NN(c2cccc(Br)c2)C(=O)/C1=C/c1ccc(-c2cc([N+](=O)[O-])ccc2O)o1	p97 inhibitor 35 (no result: DTT redox prof)
O=C1OC(Nc2cc(Br)cc3cccnc23)c2ccccc21 (configuration not stated)	SUMO HTRF inh 88
Cn1c(=O)c2c(nc(SCC(=O)NCC3CCCO3)n2Cc2ccc(F)cc2)n(C)c1=O (configuration not stated)	none
CC1CN(S(=O)(=O)c2ccc(C(=O)Nc3nnc(-c4ccccn4)o3)cc2)CC(C)O1 (configuration not stated)	none
CC(=O)Nc1ccccc1O	none
CC1(C)C=C(c2ccc(O)cc2)CC(C)(C)N1	S1P4 ag 20
O=C(NCc1ccc2c(c1)OCO2)c1nnc(Cc2ccc(F)cc2)o1	S1P3 antag 106
